Experimental findings from PubChem BioAssay are described below.

Active and inactive are the calls of the source. Unless noted, how the calls were made is not given here.

Experiment [1] is described as follows: HepG2 liver cancer cell viability effects, profiling panel, resazurin fluorescence, 24 h, PK04 Diversity Set (AID 1172). Further: test concentration not given here. The settings on record: higher = more signal.
Experiment [2] is described as follows: basal S. cerevisiae growth modulation, no modifier, primary screen, OD600, strain BY4716, 24 h, basal condition (AID 1173). The settings on record: OD600, 24 h, higher = more signal, called active from +8 up or from −8 down.
Experiment [3] can be described thus: MM1S myeloma cell viability, profiling panel, resazurin fluorescence, basal, 24 h, PK04 Diversity Set (AID 1174).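 Further: MM1S multiple myeloma cell line; test concentration not given here.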 The settings on record: higher = more signal, called active from +8 up or from −8 down. (In general: Alamar Blue is a resazurin reagent that responds to reducing activity.)
For experiment [4], the target named is Dihydroorotate dehydrogenase (quinone), mitochondrial (Plasmodium falciparum (isolate 3D7)) (UniProt Q08210). Nature of the experiment: PfDHODH enzyme inhibitors, primary screen, biochemical, C-terminal His tag, absorbance 600 nm (AID 1175).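 Further: recombinant parasite enzyme with a five histidine tag at its C terminus; test concentration not given here.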 The settings on record: DCIP absorbance 600 nm, higher = more signal, called active from +8 up or from −8 down.
Experiment [5] is described as follows: P. aeruginosa biofilm formation inhibitors, primary screen, strain PAO1, LB-PBS medium, absorbance 600 nm (AID 1176). Further: test concentration not given here. The settings on record: P. aeruginosa PAO1 growth/biofilm, A600, 12 h; higher = more signal.
Experiment [6] can be described thus: S. cerevisiae RM11-1a growth modifiers, primary screen, strain RM11-1a, OD600, basal, 24 h (AID 1177).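 Further: cultures grown under basal conditions with no added stressor; test concentration not given here.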 The note with it: OD600, 24 h, higher = more signal, called active from +8 up or from −8 down.
A short description of experiment [7]: E. coli acrAB mutant growth effects, primary screen, E. coli filamentation inducers, strain DRC39, OD650, 24 h (AID 1178).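 Further: growth measured as culture turbidity by optical density at 650 nm; test concentration not given here.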 The settings on record: higher = more signal, called active from +8 up or from −8 down.
Experiment [8] in a line: E. coli acrAB mutant growth effects, primary screen, E. coli filamentation inducers, strain DRC39, OD650, 48 h (AID 1179).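 Further: screen aims at cell division blockers that make cells filament.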 The settings on record: E. coli DRC39 delta-acrAB growth, higher = more signal, called active from +8 up or from −8 down.
The nature of experiment [9]: RPMI8226 myeloma cell viability, profiling panel, resazurin fluorescence, basal, 24 h, PK04 Diversity Set (AID 1180).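 Further: RPMI8826 multiple myeloma cell line at 5000 cells per well; test concentration not given here.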 The note with it: higher = more signal.
Experiment [10] deals with E3 ubiquitin-protein ligase XIAP (Homo sapiens) (UniProt P98170). Nature of the experiment: XIAP binders, primary screen, biophysical, small-molecule microarray, fluorescence 635 nm (AID 1181).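 Further: score merges 667 nm emission and signal to noise over triplicate slides.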 The settings on record: small-molecule microarray binding, higher = more signal.
Chain of E3 ubiquitin-protein ligase XIAP (Homo sapiens) (P98170 whole entry, looked up): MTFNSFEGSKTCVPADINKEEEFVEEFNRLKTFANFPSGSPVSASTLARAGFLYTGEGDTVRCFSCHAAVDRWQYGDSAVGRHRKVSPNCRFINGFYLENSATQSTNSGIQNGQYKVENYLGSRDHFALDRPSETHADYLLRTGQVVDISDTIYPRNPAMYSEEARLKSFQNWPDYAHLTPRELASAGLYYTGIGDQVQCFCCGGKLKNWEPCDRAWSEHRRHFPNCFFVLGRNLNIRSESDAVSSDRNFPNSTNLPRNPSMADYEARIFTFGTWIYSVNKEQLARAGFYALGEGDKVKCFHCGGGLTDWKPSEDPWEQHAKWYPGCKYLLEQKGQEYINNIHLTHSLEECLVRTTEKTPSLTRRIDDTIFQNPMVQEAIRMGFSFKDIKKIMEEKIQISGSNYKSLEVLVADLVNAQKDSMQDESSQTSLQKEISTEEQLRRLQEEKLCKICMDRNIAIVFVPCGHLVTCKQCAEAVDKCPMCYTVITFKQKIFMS

Chain of Dihydroorotate dehydrogenase (quinone), mitochondrial (Plasmodium falciparum (isolate 3D7)) (Q08210 whole entry, looked up): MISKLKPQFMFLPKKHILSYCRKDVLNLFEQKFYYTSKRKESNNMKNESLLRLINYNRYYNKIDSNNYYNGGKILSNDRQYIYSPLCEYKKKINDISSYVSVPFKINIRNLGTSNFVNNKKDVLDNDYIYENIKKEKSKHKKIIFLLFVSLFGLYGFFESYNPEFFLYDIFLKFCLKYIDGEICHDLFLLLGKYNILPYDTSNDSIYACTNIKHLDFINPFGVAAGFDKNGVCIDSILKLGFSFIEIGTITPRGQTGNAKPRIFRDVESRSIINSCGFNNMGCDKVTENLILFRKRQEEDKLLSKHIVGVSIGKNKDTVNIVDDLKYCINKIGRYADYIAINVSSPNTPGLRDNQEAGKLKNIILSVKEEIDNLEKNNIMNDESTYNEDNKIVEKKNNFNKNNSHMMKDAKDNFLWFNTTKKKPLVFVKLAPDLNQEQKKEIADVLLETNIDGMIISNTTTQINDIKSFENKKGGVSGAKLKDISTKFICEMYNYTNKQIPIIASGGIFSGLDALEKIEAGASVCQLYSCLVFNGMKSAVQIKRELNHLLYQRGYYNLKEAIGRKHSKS

Take `COC(=O)[C@@]1(Cc2ccc(F)cc2)[C@H]2c3cc(C(=O)N4CCCC4)n(CCc4ccccn4)c3C[C@H]2CN1C(=O)c1ccccc1`: the z-score was -0.386 in [1]; 0.842 (inactive) in experiment [2]; -0.232 (inactive) in experiment [3]; 0.647 (inactive) in [5]; 0.564 (inactive) in experiment [6]; -0.803 (inactive) in [7]. In addition, the z-score in experiment [8] was -0.588 (inactive); in [9] it was -0.102. For the same compound, the composite z-score in experiment [4] is 0.224 (inactive); in experiment [10], 0.0853.

In the case of `COc1ccc([Si](C)(C)[C@H]2[C@H](CCO)O[C@@]3(C(=O)N(Cc4ccc(NC(=O)[C@H](C)O)cc4)c4ccccc43)[C@@H]2C)cc1`, the z-score in [1] is -4.93; in experiment [2], 0.532 (inactive); in experiment [3], -8.02 (active); in experiment [5], -0.753 (inactive); in [6], 3.05 (inactive); in experiment [7], -0.106 (inactive). The results for the z-score in [8] and in experiment [9] were -0.802 (inactive) and -6.21, respectively. Also, the composite z-score is -0.0575 (inactive) in [4] and -0.0592 in [10].

Regarding `CO[C@H]1O[C@H](CO)[C@@H](OC(=O)Nc2ccccc2-c2ccccc2)[C@H](OC(=O)Nc2ccccc2)[C@H]1OC(=O)Nc1ccccc1`, the z-score was -1.68 in experiment [1]; 0.788 (inactive) in experiment [2]; -3.07 (inactive) in experiment [3]; 2.11 (inactive) in [5]; 2.81 (inactive) in experiment [6]; 1.15 (inactive) in experiment [7]. Further, the z-score in experiment [8] was 0.172 (inactive); in [9], -2.06. The composite z-score is -0.0626 (inactive) in experiment [4] and 0.0479 in experiment [10].

In the case of `CN1C(=O)C2C=CC(C(O)c3ccc(-c4ccccc4)s3)N(NC(=O)OC(C)(C)C)C2C1=O` (stereo not given), the z-score in experiment [1] was -0.807; in experiment [2], 0.537 (inactive); in experiment [3], -0.629 (inactive); in experiment [5], 1.08 (inactive); in experiment [6], 0.432 (inactive); in [7], 0.28 (inactive). In addition, the z-score was -0.0168 (inactive) in experiment [8] and -0.694 in experiment [9]. For the same compound, the composite z-score in [4] is 0.63 (inactive); in [10] it was -0.162.

As to `O=C1C=C(c2ccccc2)C(=O)C2=C1CC([C@H]1Oc3ccccc3S(=O)(=O)N3CCC[C@@H]13)=CC2`, the z-score in [1] is 0.203; in experiment [2], -3.37 (inactive); in experiment [3], -7.16 (inactive); in experiment [5], -0.0461 (inactive); in [6], -0.926 (inactive); in experiment [7], 0.0769 (inactive). The figures for the z-score in experiment [8] and in experiment [9] were -0.807 (inactive) and -4.88, respectively. For the same compound, the composite z-score in [4] was -1.54 (inactive); in [10], -0.127.

On to `N#Cc1ccc(C(O)C2C=CC3C(=O)NC(=O)C3N2Nc2ccc(Cl)cc2Cl)cc1` (stereo not given), for which the z-score was -1.53 in experiment [1]; -14.4 (active) in experiment [2]; -1.43 (inactive) in experiment [3]; 1.26 (inactive) in experiment [5]; -0.633 (inactive) in experiment [6]; -0.48 (inactive) in experiment [7]. Besides, the z-score in [8] is -0.413 (inactive); in [9] it was -1.35. For the same compound, the composite z-score in experiment [4] was -0.173 (inactive); in [10], 0.0856.

As to `COCCOC(=O)N1C(=O)[C@@]2(c3cc(C#Cc4ccc(OC)cc4)ccc31)[C@H](c1ccc(OCCO)cc1)N1[C@H](c3ccccc3)[C@H](c3ccccc3)OC(=O)[C@H]1[C@@H]2C(=O)NC[C@H](O)c1ccccc1`, the z-score in experiment [1] was -0.234; in experiment [2], 3.05 (inactive); in experiment [3], -0.486 (inactive); in [5] it was 5.17 (inactive); in [6], 3.81 (inactive); in experiment [7], -0.6 (inactive). Also, the z-score was -0.189 (inactive) in experiment [8] and -0.508 in experiment [9]. Besides, the composite z-score was -1.12 (inactive) in [4] and 0.115 in [10].

`C=CCNC(=O)[C@H]1[C@@H]2C(=O)O[C@@H](c3ccccc3)[C@@H](c3ccccc3)N2[C@@H](c2ccc(OCCO)cc2)[C@]12C(=O)Nc1ccc(C#CC3(O)CCCCCC3)cc12`: the z-score in experiment [1] is -0.311; in experiment [2] it was 0.868 (inactive); in experiment [3], -0.823 (inactive); in [5], 0.898 (inactive); in experiment [6] it was 2.62 (inactive); in experiment [7] it was 0.352 (inactive). For the same compound, the z-score is 0.988 (inactive) in experiment [8] and -0.987 in experiment [9]. Further, the figures for the composite z-score in experiment [4] and in experiment [10] were -0.0685 (inactive) and -0.224, respectively.

Turning to `COC(=O)[C@@]1(Cc2ccccc2)[C@H]2c3cc(C(=O)N(C)C)n(CCSC(=N)N)c3C[C@H]2CN1C(=O)c1ccccc1`, the z-score is -0.436 in experiment [1]; 1.36 (inactive) in experiment [2]; -0.399 (inactive) in [3]; -0.0424 (inactive) in experiment [5]; 0.0986 (inactive) in [6]; -0.456 (inactive) in experiment [7]. Moreover, the z-score in [8] is -0.295 (inactive); in experiment [9], -0.374. Besides, the composite z-score was 0.644 (inactive) in experiment [4] and -0.0592 in experiment [10].

On to `COCCOC(=O)N1C(=O)[C@@]2(c3cc(C#CC4(O)CCCCCC4)ccc31)[C@H](c1ccc(O)cc1)N1[C@H](c3ccccc3)[C@H](c3ccccc3)OC(=O)[C@H]1[C@@H]2C(=O)N1CCCCCCC1`, for which the z-score in [1] is 0.0323; in [2], -0.525 (inactive); in [3] it was 0.341 (inactive); in experiment [5], 1.19 (inactive); in experiment [6] it was 0.478 (inactive); in experiment [7] it was -0.298 (inactive). Also, the z-score in [8] is 0.625 (inactive); in experiment [9], -0.196. In addition, the composite z-score in [4] is -1.45 (inactive); in experiment [10], -0.0351.

As to `CCCCCC1=C2CNC(CC(C)C)(C(=O)OC)C=C2C(C)C1=O` (stereo not given), the z-score in experiment [1] is -0.97; in [2] it was 0.153 (inactive); in [3], -1.2 (inactive); in experiment [5], 0.383 (inactive); in experiment [6], 0.915 (inactive); in experiment [7] it was 0.0841 (inactive). The z-score is 0.501 (inactive) in [8] and -0.927 in [9]. Besides, the results for the composite z-score in [4] and in [10] were -1.09 (inactive) and 0.0907, respectively.

Take `COc1ccc(C(=O)Nc2cccc(CN3C(=O)[C@]4(O[C@H](CC(=O)N5Cc6ccccc6C[C@H]5CO)[C@@H]([Si](C)(C)c5ccc(OC)cc5)[C@@H]4C)c4ccccc43)c2)cc1`: the z-score in experiment [1] was 0.256; in experiment [2] it was 1.49 (inactive); in experiment [3], -1.38 (inactive); in experiment [5] it was 0.425 (inactive); in [6], 2.82 (inactive); in experiment [7], 0.0049 (inactive). Besides, the values for the z-score in experiment [8] and in experiment [9] were 0.0565 (inactive) and -0.891, respectively. Moreover, the composite z-score in experiment [4] is -3.9 (inactive); in experiment [10], 0.187.

Turning to `CN1C(=O)C2C(C3CC3)C=C3CN(Cc4cccc(Cl)c4)[C@@H]([C@@H](O)Cc4ccccc4)C3C2C1=O` (stereo not given in full), the z-score in experiment [1] was 0.313; in experiment [2], -1.83 (inactive); in [3], 0.076 (inactive); in [5], 0.601 (inactive); in experiment [6] it was 0.248 (inactive); in [7], 0.942 (inactive). Also, the values for the z-score in [8] and in [9] were 0.588 (inactive) and -0.0321, respectively. The composite z-score in experiment [4] is -0.0831 (inactive); in [10], -0.0264.
